{"source": "PubChem BioAssay (NCI)", "note": "About 83,000 compounds went through this panel and 20% of them were active in at least one assay; those are over-represented in the sample as a whole.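 In brief: 96-well plates, 48 h treatment, single concentration, percent growth endpoint.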 Activity calls are given as the source filed them. How the source made its calls: active means growth percent below 10; inactive means the rest."}
{"tested_on": "HL-60(TB) leukemia", "test": "NCI-60 one-dose screen, 48 h (100 = growth as untreated, 0 = no growth, -100 = all killed)", "conditions": "10 µM unless noted"}
{"molecule": "Cc1nn(-c2cc(=O)[nH]c3ccccc23)c(N)c1C#N", "growth": "102% (inactive)"}
{"molecule": "O=C(N/N=C/c1ccc([N+](=O)[O-])cc1)c1ccccc1Nc1ccnc(C(F)(F)F)c1", "growth": "78.4% (inactive)"}
{"molecule": "O=C(O)C1[S][Sb]([CH](C(=O)O)[CH](C(=O)O)[Sb]2[S]C(C(=O)O)C(C(=O)O)[S]2)[S]C1C(=O)O", "note": "(stereo unspecified)", "growth": "94.3% (inactive)"}
{"molecule": "O=Cc1c[nH]c2ccc(-c3csc4ccccc34)cc12", "growth": "3.68% (active)"}
{"molecule": "CCCCN(CCCC)CC(O)c1ccc(OCc2ccccc2)c2ccccc12", "note": "(stereo unspecified)", "growth": "-23.6% (active)"}
{"molecule": "COC(=O)[C@H]1Cc2c([nH]c3ccccc23)[C@@H](c2cccs2)N1", "growth": "99.7% (inactive)"}
{"molecule": "O=C1CC(C(F)(F)F)=NN1C(=O)c1nn(-c2ccc(Cl)cc2)cc1O", "growth": "105% (inactive)"}
{"molecule": "COc1cc(OC)c(/C=C/C(=O)c2c(OC)cccc2OC)c(OC)c1", "growth": "7.89% (active)"}
{"molecule": "Nc1c(Cl)cc([N+](=O)[O-])cc1Br", "growth": "101% (inactive)"}
{"molecule": "CC1(COc2ccc3c(c2)ncn3-c2ccc3cccc(N4CCC(N)CC4)c3n2)COC1", "growth": "-46.9% (active)"}
{"molecule": "Cc1cc(CSc2ccc(Cl)cc2)ccc1N", "growth": "3.9% (active)"}
{"molecule": "O=c1ccn(C2CCCO2)c(=O)[nH]1", "note": "(stereo unspecified)", "growth": "111% (inactive)"}
{"molecule": "NC(=O)c1c(NC(=O)c2ccc3c(c2)OCO3)sc2c1CCC(=O)C2", "growth": "-58.3% (active)"}
{"molecule": "CN1CCN(CCNC(=O)c2cccc(CN3c4cccc5c4C(=Cc4cccnc43)N(C)C5=O)c2)CC1", "growth": "-6.25% (active)"}
{"molecule": "O=C(Nc1ccccc1F)Nc1ccccc1Cl", "growth": "52% (inactive)"}
{"molecule": "Cc1ccc(-c2nc(N3CCN(CC(=O)Nc4ccc(Cl)cc4)CC3)c3ccccc3n2)cc1", "growth": "99.8% (inactive)"}
